From PubChem
Nrf2 activator: Nrf2 pathway activation; AREc32 ARE-luciferase reporter (MCF7-derived line), luminescence, 24 h; Potency, µM (series often up to 46.1 µM), without a hit: top-dose activation, usual class: activators; 410,000 tested, 0.31% active; also: potency is read from the fitted curve at half-maximal effect; % of control where 0% means no effect; nearly all actives have a fitted effect of over 65% in size
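AREc32_Fluc, 1000 cells/well, OPTI-MEM + 5% FBS, o/n 37 deg C 5% CO2; 23 nL cpd by pin tool, 24 hr; Steady-Glo 30 min RT, luminescence.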
12-LOX inh: ALOX12 (human) lipoxygenase inhibition | 580,000 tested, 1.1% active | Potency, µM (series often up to 108 µM), without a hit: at the top dose activity change, negative = inhibition, most hits filed as inhibitors | P18054 | AID 1671190 | purified 12hLO, xylenol orange hydroperoxide absorbance; also: potency is read from the fitted curve at half-maximal effect; % is scaled to controls: 0 for no effect and ±100 for the full control effect
Target sequence (P18054 whole entry, looked up): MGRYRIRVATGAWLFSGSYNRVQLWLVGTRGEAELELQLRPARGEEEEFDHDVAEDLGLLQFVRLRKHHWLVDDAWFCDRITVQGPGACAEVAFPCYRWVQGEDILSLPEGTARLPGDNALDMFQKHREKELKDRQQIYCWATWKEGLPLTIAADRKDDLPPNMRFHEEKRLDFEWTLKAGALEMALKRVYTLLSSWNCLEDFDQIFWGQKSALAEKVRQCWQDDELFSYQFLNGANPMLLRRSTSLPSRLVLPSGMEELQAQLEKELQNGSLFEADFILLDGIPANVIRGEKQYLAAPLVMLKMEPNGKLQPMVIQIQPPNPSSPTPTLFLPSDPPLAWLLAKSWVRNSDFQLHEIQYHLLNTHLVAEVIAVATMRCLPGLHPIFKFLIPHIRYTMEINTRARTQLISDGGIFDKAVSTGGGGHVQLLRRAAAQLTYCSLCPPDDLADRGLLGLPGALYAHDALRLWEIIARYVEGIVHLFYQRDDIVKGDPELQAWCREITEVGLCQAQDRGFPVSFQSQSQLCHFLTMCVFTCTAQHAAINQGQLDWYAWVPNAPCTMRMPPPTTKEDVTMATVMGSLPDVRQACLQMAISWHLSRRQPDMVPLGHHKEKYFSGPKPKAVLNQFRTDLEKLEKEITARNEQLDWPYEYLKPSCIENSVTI
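Purified human 12hLO at 150 nM in 25 mM Hepes, 0.01% Triton X-100, pH 7.0, preincubated 15 min at room temperature with compound. Reaction started with 40 uM arachidonic acid, 30 min at room temperature. Hydroperoxide measured by Fe-xylenol orange, 573/405 nm absorbance ratio.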
Integrin act MD: activates integrin-mediated alleviation for muscular dystrophy | alpha7betagal myoblasts, beta-gal FDG fluorescence, 48 h | Potency, µM (series often up to 38.3 µM), for the others: at the highest dose activation, most hits filed as activators | 350,000 tested, 0.064% active;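 also: potency is read from the fitted curve at half-maximal effect; 100% = response of the positive control SU9516; nearly all actives have a fitted effect of over 60% in size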
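Alpha7betagal+/- myoblasts (passage 13) were plated 16-24 hr, then exposed to compounds (1:260 dilution of DMSO stock) for 48 hours at 37C. After MPER lysis, β-galactosidase reporter activity was read as FDG fluorescence (ex 480/em 540) after 30 minutes.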
IL-2 act: IL-2 activation; IL-2 activation reporter assay, cell-based qHTS; stimulated with anti-CD3/CD4/CD28 beads; in transgenic mouse T cells; activation, % (series mostly up to about 46 µM); 360,000 tested, 0.065% active; AID 652025; in the data active = activation above about 50%; inconclusive = mostly about 30% to 49%; also: 0% is about no effect
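First, unstimulated transgenic mouse T cells were exposed to compound for 60 min. Next, anti-CD3/anti-CD4-coated beads with anti-CD28 were added. Finally, after 18 h at 37 degrees C, EGFP and DsRed were imaged.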
uPA generation: blocks generation of uPA at the cell surface. 330,000 tested, 0.31% active. cell surface uPA generation assay, qHTS. AID 540303. Potency, µM (highest dose often 38.3 µM), inactives show top-dose activity change, negative = inhibition, usual class: inhibitors; active = well fitted inhibition curve with a large enough effect; inconclusive = small, poorly fitted or top-dose-only effect; inactive = no such curve, though single readings can be large or run the other way; tested in mouse RAW 264.7 cells; also: potency is read from the fitted curve at half-maximal effect; % is scaled to controls: 0 for no effect and ±100 for the full control effect; nearly all actives have a fitted effect of over 55% in size
* hit, by the source's call; ? = inconclusive; / = no result shown; [ ] = dose if it differs, or a comment. Shown are actives, neighbours in structure and some others; about 1.5% of the full set was active somewhere. Unless noted, calls follow the shape of the dose curve; as a rule, active = well fitted curve in the direction sought with a large enough effect; inconclusive = small, poorly fitted or top-dose-only effect, or another doubt; inactive = no such curve, though single readings can be large; an effect the other way counts as inactive or inconclusive.

SMILES | Nrf2 activator | 12-LOX inh | Integrin act MD | IL-2 act | uPA generation
CC(C)(O)C#Cc1ccc(CN2CCC(CO)(CCCc3ccccc3)CC2)s1 | / | 9% | / | / | /
FC(F)(F)c1cc(-c2ccco2)nc(NCc2ccco2)n1 | 10µM* | ? | -24% | 3 | -5%
Cc1ccnc(NC(=O)Cc2ccc(Cl)cc2Cl)c1 | / | -15% | / | / | /
Cn1c(-c2sc3ccccc3c2Cl)n[nH]c1=S | -1% | 14µM* | 6% | -1 | -2%
Cc1cccc(-n2c(=O)c3c(cc(C)n3C)n(CC(=O)Nc3c(C)cccc3C)c2=O)c1 | / | 71µM* | / | / | /
Cc1ccc([C@H]2Nc3ccc(S(=O)(=O)Nc4cccc(Cl)c4C)cc3[C@H]3C=CC[C@H]32)cc1 | 0% | 40µM* | / | / | /
O=C1S/C(=C\C=C\c2ccco2)C(=O)N1c1ccccc1 | 8.9µM* | 28µM* | -2% | -2 | -4%
Cc1cc2oc(=O)cc(Cn3ncc(Cl)c(Cl)c3=O)c2cc1Cl | 4µM* | / | -63% | -1 | -10%
Cc1ccc(C(=O)C2=C(O)C(=O)N(Cc3ccco3)C2c2cccc(Cl)c2)o1 (configuration not stated) | 1% | 25µM* | 29% | -1 | -2%
CCCC(=O)Nc1ccc2nc(N3CCN(C(=O)OCC)CC3)cc(C(=O)O)c2c1 | / | 7.9µM* | / | / | /
CCCCCOc1ccc(C(N)C(=O)OCC)cc1 (configuration not stated) | / | 20µM* | / | / | /
N#Cc1c(N)sc(=S)c2c1CCCCC2 | 12% | ? | -8% | 3 | -3%
COc1ccc(C2=C(O)C(=O)N(CCc3ccccc3)C2c2ccc(C(=O)O)cc2)cc1 (configuration not stated) | / | 18µM* | / | / | /
N#Cc1nc(-c2ccco2)oc1N1CCC(C(=O)Nc2ccccc2N2CCCC2=O)CC1 | / | -28% | / | / | /
N#Cc1cccc(/C=C2\CSc3ccccc3C2=O)c1 | / | 40µM* | / | / | /
Cc1cc2[nH]c3c4ccccc4nc(C)c3c2cc1C | -6% | ? | ? | -4 | 10µM*
Cc1[nH]n2c(=O)cc(-c3ccc(Cl)cc3)nc2c1-c1ccc(F)cc1 | / | 22µM* | / | / | /
Cc1c(N=Cc2ccco2)c(=O)n(-c2ccccc2)n1C | 0% | 14% | 4% | -1 | -1%
CCc1nnc(NS(=O)(=O)c2ccc(NC(=S)NC(=O)c3ccc(Br)cc3)cc2)s1 | 0% | 5.6µM* | 25% | -3 | -3%
COc1ccc2c(c1)OCC(CNC(=O)c1noc3c1CCCC3)C2 (configuration not stated) | / | 30% | / | / | /
Cc1cc2nc(/C(C#N)=C/c3cccc(C(F)(F)F)c3)[nH]c2cc1C | / | -13% | / | / | /
CCCCCCCc1ccc(C(=O)CCC(=O)O)cc1 | / | -19% | / | / | /
CC1(CCCCN2CCOCC2)COc2ccc(C(=O)Nc3ccccc3)cc2N1 (configuration not stated) | / | -6%[176 µM] | / | / | /
Cc1ccc(CNS(=O)(=O)c2ccc(-c3cnc(C4CC4)o3)cc2)cc1 | 4% | -13% | -14% | 1 | 0%
CCc1nncn1C1CCN(S(=O)(=O)c2cccc(Cl)c2)CC1 | / | 21% | / | / | /
SMILES | Nrf2 activator | 12-LOX inh | Integrin act MD | IL-2 act | uPA generation
O=C(/C=C/c1ccc([N+](=O)[O-])s1)N1CCCC1 | ? | -22% | -67% | 0 | 11µM*
CC1(C)CC2(CC(c3ccccc3)c3ccc(O)cc3O2)NC(=S)N1 (configuration not stated) | 0% | ? | -8% | 2 | 6%
Cc1cccn2c(=O)c3cc(C#N)c(=NC(=O)c4ccccc4)n(Cc4ccco4)c3nc12 | 6% | 7.1µM* | ? | 0 | 4%
CCc1c(-c2ccc(Cl)cc2)ncn1Cc1cccc(-c2ccccc2)c1 | / | 8.9µM* | / | -1 | /
Cc1ccc(O)c(N=Nc2nccs2)c1 | ? | -10% | -52% | 0 | 2.2µM*
O=C(Nc1c(-c2ccc3c(c2)OCO3)[nH][nH]c1=O)c1ccccc1 | -1% | 28µM* | / | -1 | /
CN(C)CC(O)COc1ccc(CN2CCN(c3ncc[nH]c3=O)CC2)cc1 (configuration not stated) | / | -9% | / | / | /
CC(=C/c1ccccc1)/C=N/NC(=O)c1cnccn1 | 0% | 0% | 0% | -1 | -9%
S=C(NCCSc1ccc(Cl)cc1)NCCc1ccccc1 | / | 40µM* | / | / | /
O=C1N(C2CCCCC2)C[C@H]2CN(Cc3ccc(C(F)(F)F)cc3)CCN12 | / | -1%[176 µM] | / | / | /
Fc1ccc(-c2cnn3c(-c4cccs4)ccnc23)cc1 | ? | -5% | -6% | 106* | -8%
C=CCn1c(N2CCN(Cc3ccc(Br)cc3)CC2)nc2c1c(=O)[nH]c(=O)n2C | / | 10% | / | / | /
